Results taken from PubChem BioAssay (NCATS).
Records with an inconclusive call do not appear. Unless noted, calls follow the shape of the dose curve; as a rule, active = well fitted curve in either direction with a large enough effect (not every such curve was filed as active); inconclusive = small, poorly fitted or top-dose-only effect, or another doubt; inactive = flat fitted curve, though single readings scatter.

What was measured:
[1] = AP1 Signaling Pathway (AID 357); settings: ME-180 AP-1-bla reporter, EGF-induced, beta-lactamase ratio, 5 h; at 17.2 µM (top of the series) unless noted;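 also: ME-180 reporter cells stimulated with EGF at its EC50 level; % is scaled to controls: 0 for no effect and ±100 for the full control effect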
In short: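 Cells are seeded overnight, exposed to compound titrations and an EC50 level of EGF for 5 hours at 37 °C, then loaded with CCF4 dye for 2.5 hours. Beta-lactamase activity under the AP-1 element is read as a blue/green ratio.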

[2] = Stat Signaling Pathway (AID 446); settings: ME-180 (cervical carcinoma) SIE beta-lactamase reporter, IL-6 stimulated, 5 h; at 17.2 µM (top of the series) unless noted;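 also: ME-180 cervical cancer cells given 40 pM IL-6 alongside compound; SIE-controlled beta-lactamase reporter measured as 460/530 nm FRET emission ratio; % is scaled to controls: 0 for no effect and ±100 for the full control effect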
In short: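 FRET read-out (405 nm excitation, 460/530 nm emission) of a beta-lactamase reporter under a STAT-inducible element in ME-180 cervical carcinoma cells. Cells with compound receive 40 pM IL-6 for 5 h. Values are normalised to AC90 stimulation and AC90 JAK-inhibitor controls.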

[3] = molecular target: Glucocorticoid receptor (Homo sapiens) (UniProt P04150); test: GR-GFP Redistribution (AID 450;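 active = compounds whose dose series gives a full or clear partial fitted curve of increased nuclear translocation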; also: potency is read from the fitted curve at half-maximal effect)
Glucocorticoid receptor (Homo sapiens), sequence (P04150 whole entry, looked up): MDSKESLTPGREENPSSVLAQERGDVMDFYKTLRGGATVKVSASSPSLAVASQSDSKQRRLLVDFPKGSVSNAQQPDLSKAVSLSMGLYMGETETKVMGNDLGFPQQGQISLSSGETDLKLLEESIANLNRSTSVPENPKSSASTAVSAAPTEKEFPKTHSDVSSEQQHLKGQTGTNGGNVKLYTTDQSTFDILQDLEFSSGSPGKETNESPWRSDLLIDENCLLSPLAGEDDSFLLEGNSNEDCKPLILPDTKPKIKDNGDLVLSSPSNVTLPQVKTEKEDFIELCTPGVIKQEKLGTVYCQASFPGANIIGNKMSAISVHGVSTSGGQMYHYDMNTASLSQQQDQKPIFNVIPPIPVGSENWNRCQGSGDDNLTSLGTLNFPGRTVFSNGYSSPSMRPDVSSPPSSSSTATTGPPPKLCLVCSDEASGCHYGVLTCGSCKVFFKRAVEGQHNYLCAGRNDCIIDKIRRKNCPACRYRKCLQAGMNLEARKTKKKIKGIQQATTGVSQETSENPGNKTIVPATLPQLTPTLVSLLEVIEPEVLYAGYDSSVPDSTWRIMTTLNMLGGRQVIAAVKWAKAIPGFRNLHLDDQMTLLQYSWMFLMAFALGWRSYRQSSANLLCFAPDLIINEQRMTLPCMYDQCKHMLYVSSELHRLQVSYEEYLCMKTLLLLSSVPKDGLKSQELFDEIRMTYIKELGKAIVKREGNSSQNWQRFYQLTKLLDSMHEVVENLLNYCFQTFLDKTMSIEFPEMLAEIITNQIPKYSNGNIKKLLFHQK

CCSc1nc2sc3c(c2c(=O)n1C1CCCCC1)CCN(C)C3
inactive: activity change, negative = inhibition [1] 4.46% | activity, negative = inhibition [2] 24.3% | Potency [3] > 20.6 µM

CCCCc1c(O)nc(SCCN(C)C)n(-c2ccccc2)c1=O
inactive: activity change, negative = inhibition [1] 10% | activity, negative = inhibition [2] 2.07% | Potency [3] > 20.6 µM

C=CC[N+](C)(C)CCCNC(=O)/C=N/O
inactive: activity change, negative = inhibition [1] 6.86% | activity, negative = inhibition [2] 4.74% | Potency [3] > 20.6 µM

C/C(=N\O)c1ccc2[nH]ccc2c1
inactive: activity change, negative = inhibition [1] 2.69% | activity, negative = inhibition [2] 13.9% | Potency [3] > 20.6 µM

C=C1c2cc(OC)ccc2NC(=O)N1CC
inactive: activity change, negative = inhibition [1] 13.3% | activity, negative = inhibition [2] 1.02% | Potency [3] > 20.6 µM

COc1ccc(-c2nc3c(Br)c(N)c(Br)cc3o2)cc1
inactive: activity change, negative = inhibition [1] 4.22% | activity, negative = inhibition [2] 8.24% | Potency [3] > 20.6 µM

CC1(C)Cc2c(C#N)c(SCCOc3ccccc3)nc(N3CCOCC3)c2CO1
inactive: activity change, negative = inhibition [1] -5.93% | activity, negative = inhibition [2] -22.3% | Potency [3] > 20.6 µM

CCCCCNc1nc(N2CCCC2)c2c(c1C#N)CCN(C)C2
inactive: activity change, negative = inhibition [1] 3.36% | activity, negative = inhibition [2] -7.71% | Potency [3] > 20.6 µM

CCOC(=O)C1CCN(c2nc3ccccc3nc2C(C#N)C(=O)OCCOC)CC1 (stereo not given)
inactive: activity change, negative = inhibition [1] -17.6% | activity, negative = inhibition [2] -9.08% | Potency [3] > 20.6 µM

Cc1c(C)c2cc(Cl)c(O)c(CN3CCCCC3)c2oc1=O
inactive: activity change, negative = inhibition [1] 17.2% | activity, negative = inhibition [2] 2.68% | Potency [3] > 20.6 µM

CCC(CC)n1[nH]c(=O)cc1N
inactive: activity change, negative = inhibition [1] -9.54% | activity, negative = inhibition [2] 2.51% | Potency [3] > 20.6 µM

CCCCCCOc1ccc(C(=O)n2cnc(N)n2)cc1
inactive: activity change, negative = inhibition [1] -12.8% | activity, negative = inhibition [2] 27.4% | Potency [3] > 20.6 µM

Cc1cccc(N(Cc2cc3ccccc3[nH]c2=O)C(=O)c2ccco2)c1C
inactive: activity change, negative = inhibition [1] -19.9% | activity, negative = inhibition [2] -17% | Potency [3] > 20.6 µM

Cn1c(Cl)cnc1C1CC(=O)c2cc(Cl)ccc2O1 (stereo not given)
inactive: activity change, negative = inhibition [1] 14.1% | activity, negative = inhibition [2] 0.321% | Potency [3] > 20.6 µM

CCCc1cc(NCCCCO)n2c(nc3ccccc32)c1C#N
inactive: activity change, negative = inhibition [1] -18.6% | activity, negative = inhibition [2] -4.18% | Potency [3] > 20.6 µM

Cc1c(CCC#N)c(N2CCN(C3CCCCC3)CC2)n2c(nc3ccccc32)c1C#N
inactive: activity change, negative = inhibition [1] -16.9% | activity, negative = inhibition [2] 9.87% | Potency [3] > 20.6 µM

C[C@]12CC[C@@H]3c4ccc(O)cc4CC[C@H]3[C@@H]1CC[C@@H]2OC(=O)CCC(=O)O
inactive: activity change, negative = inhibition [1] -5.44% | activity, negative = inhibition [2] -12.1% | Potency [3] > 20.6 µM

COc1ccc(CN(C#N)c2nc(SC)nc(N(C)C)n2)cc1
inactive: activity change, negative = inhibition [1] -3.69% | activity, negative = inhibition [2] 2.92% | Potency [3] > 20.6 µM

CC(C)(C)OC(=O)NCCC(=O)Oc1ccc2ccc(=O)oc2c1
inactive: activity change, negative = inhibition [1] 16.1% | activity, negative = inhibition [2] 12.7% | Potency [3] > 20.6 µM

Cc1ccc(NC(=O)CSC2=C(C#N)C(c3ccco3)C3=C(CCCC3=O)N2)cc1 (stereo not given)
inactive: activity change, negative = inhibition [1] -26.3% | activity, negative = inhibition [2] 30.5% | Potency [3] > 20.6 µM

CC1(C)C2CCC1(C)C(NC(=O)CCN1CCCCC1)C2 (stereo not given)
inactive: activity change, negative = inhibition [1] 6.22% | activity, negative = inhibition [2] 8.36% | Potency [3] > 20.6 µM

C(=N\n1cnnc1)/c1ccccn1
inactive: activity change, negative = inhibition [1] 1.5% | activity, negative = inhibition [2] 7.02% | Potency [3] > 20.6 µM

Cc1ccc2[nH]c3c(c2c1)CN(C(=O)CN1CCCc2ccccc21)CC3
inactive: activity change, negative = inhibition [1] -22.5% | activity, negative = inhibition [2] -11.3% | Potency [3] > 20.6 µM

COC(=O)NCC12CC3CC(C1)CC(CNC(=O)OC)(C3)C2
inactive: activity change, negative = inhibition [1] 3.64% | activity, negative = inhibition [2] -1.03% | Potency [3] > 20.6 µM

CC(C)Sc1nc(N2CCCC2)c2c(c1C#N)CC(C)(C)OC2
inactive: activity change, negative = inhibition [1] -10.5% | activity, negative = inhibition [2] -9.04% | Potency [3] > 20.6 µM

CC(C)Cc1nc(N2CCOCC2)c(C#N)c2c1CCC2
inactive: activity change, negative = inhibition [1] -16.4% | activity, negative = inhibition [2] -0.768% | Potency [3] > 20.6 µM

O=C(O)CC(NCc1ccco1)C(=O)OCC1CCCO1 (stereo not given)
inactive: activity change, negative = inhibition [1] 11.5% | activity, negative = inhibition [2] -1.58% | Potency [3] > 20.6 µM

CC1CN(C2CCN(C(=O)c3ccccc3Cl)CC2)CC(C)O1 (stereo not given)
inactive: activity change, negative = inhibition [1] 6.4% | activity, negative = inhibition [2] 1.52% | Potency [3] > 20.6 µM

Cc1ccc(C(=O)C2C(c3cccs3)NC(=O)NC2(O)C(F)(F)F)cc1 (stereo not given)
inactive: activity change, negative = inhibition [1] 1.39% | activity, negative = inhibition [2] 0.646% | Potency [3] > 20.6 µM

O=c1c2ccccc2[nH]c(=S)n1CCN1CCC(=C(c2ccc(F)cc2)c2ccc(F)cc2)CC1
inactive: activity change, negative = inhibition [1] 10.4% | activity, negative = inhibition [2] -6.03% | Potency [3] > 20.6 µM

CC1(C)Cc2c(sc(NC(=O)c3ccc(Br)o3)c2C#N)CO1
inactive: activity change, negative = inhibition [1] -3.32% | activity, negative = inhibition [2] -9.34% | Potency [3] > 20.6 µM

COC(=O)c1cc(=O)n2c(-c3ccc(OC)cc3)csc2n1
inactive: activity change, negative = inhibition [1] -2.63% | activity, negative = inhibition [2] 5.85% | Potency [3] > 20.6 µM

CCn1cc(C(=O)NCCc2ccccc2)c(=O)c2cc(F)c(N3CCN(C)CC3)cc21
inactive: activity change, negative = inhibition [1] -9.7% | activity, negative = inhibition [2] -5.45% | Potency [3] > 20.6 µM

Cc1ccc(Cn2ncc3c(N4CCN(Cc5ccc(Cl)cc5)CC4)ncnc32)cc1
inactive: activity change, negative = inhibition [1] -8.19% | activity, negative = inhibition [2] -14.5% | Potency [3] > 20.6 µM

CCc1cc(=O)oc2c(CN3CCN(C)CC3)c(O)c(Cl)cc12
inactive: activity change, negative = inhibition [1] 12.5% | activity, negative = inhibition [2] 2.51% | Potency [3] > 20.6 µM

O=C(c1ccccc1F)N1CCC(N2CCCCCC2)CC1
inactive: activity change, negative = inhibition [1] -3.96% | activity, negative = inhibition [2] 2.78% | Potency [3] > 20.6 µM

Cc1nc(-c2cn[nH]c2)c2cc(C)oc2n1
inactive: activity change, negative = inhibition [1] -1.95% | activity, negative = inhibition [2] -3.87% | Potency [3] > 20.6 µM

Nc1c2c(nc3ccccc13)N(C1CCCCC1)CC2
inactive: activity change, negative = inhibition [1] 13.8% | activity, negative = inhibition [2] 16.7% | Potency [3] > 20.6 µM

N#Cc1c(N)n(CCOC(=O)c2cccc(Br)c2)c2nc3ccccc3nc12
inactive: activity change, negative = inhibition [1] -0.25% | activity, negative = inhibition [2] 16.2% | Potency [3] > 20.6 µM

c1ccc2c(c1)CCOC2CNCCCN1CCCCC1 (stereo not given)
inactive: activity change, negative = inhibition [1] -0.837% | activity, negative = inhibition [2] 2.31% | Potency [3] > 20.6 µM

CCOC(=O)CSc1nnc2n(C3CCCCC3)c(=O)c3c4c(sc3n12)CCCC4
inactive: activity change, negative = inhibition [1] -9.49% | activity, negative = inhibition [2] -21.4% | Potency [3] > 20.6 µM

CCCOc1cccc(CN2CCCCC2c2cccnc2)c1 (stereo not given)
inactive: activity change, negative = inhibition [1] 0.284% | activity, negative = inhibition [2] 0.49% | Potency [3] > 20.6 µM

O=C(c1cccs1)N1CCC(N2CCN(c3ccccc3)CC2)CC1
inactive: activity change, negative = inhibition [1] 9.88% | activity, negative = inhibition [2] -2.08% | Potency [3] > 20.6 µM

N#Cc1c(SCC(N)=O)nsc1SCc1ccc(Cl)cc1
inactive: activity change, negative = inhibition [1] -15.5% | activity, negative = inhibition [2] -18% | Potency [3] > 20.6 µM

Cc1ccc(-c2ccc(/C=N/c3ncn[nH]3)o2)cc1Cl
inactive: activity change, negative = inhibition [1] 1.81% | activity, negative = inhibition [2] -7.79% | Potency [3] > 20.6 µM

Nc1nnnn1/N=C/c1ccco1
inactive: activity change, negative = inhibition [1] 2.89% | activity, negative = inhibition [2] -1.38% | Potency [3] > 20.6 µM

COc1cccc(-c2nc(N3CCC(C)CC3)c3ccccc3n2)c1O
inactive: activity change, negative = inhibition [1] 16.6% | activity, negative = inhibition [2] 5.63% | Potency [3] > 20.6 µM

Cc1ccc2cc(CN(C(=O)c3ccco3)c3ccccc3C)c(=O)[nH]c2c1
inactive: activity change, negative = inhibition [1] -25.5% | activity, negative = inhibition [2] -12.8% | Potency [3] > 20.6 µM

Cc1ccc(OCC(=O)N2CCC(N3CCCCCC3)CC2)cc1
inactive: activity change, negative = inhibition [1] 3.92% | activity, negative = inhibition [2] 17.9% | Potency [3] > 20.6 µM

O=S(=O)(c1ccccc1)N1CCC(N2CCCCCC2)CC1
inactive: activity change, negative = inhibition [1] 5.59% | activity, negative = inhibition [2] 4.98% | Potency [3] > 20.6 µM

CCCSc1nnc2n(-c3ccccc3OC)c(=O)c3c4c(sc3n12)CCC4
inactive: activity change, negative = inhibition [1] 3.26% | activity, negative = inhibition [2] 15% | Potency [3] > 20.6 µM

C/C(=N\O)c1c(C)c2ccccc2n1C
inactive: activity change, negative = inhibition [1] 2.06% | activity, negative = inhibition [2] 4.84% | Potency [3] > 20.6 µM

CN1CCN(CCC(=O)N2c3ccccc3Sc3ccc(Cl)cc32)CC1
inactive: activity change, negative = inhibition [1] 12.7% | activity, negative = inhibition [2] 6.36% | Potency [3] > 20.6 µM

COC(=O)c1ccc(CSc2ncnc3c2sc2nc(N4CCOCC4)c4c(c23)CCCC4)o1
inactive: activity change, negative = inhibition [1] 20.1% | activity, negative = inhibition [2] 25.6% | Potency [3] > 20.6 µM

Cc1c(N=Cc2c(O)n(C3CCCCC3)c(=O)[nH]c2=O)c(=O)n(-c2ccccc2)n1C
inactive: activity change, negative = inhibition [1] -6.37% | activity, negative = inhibition [2] -1.79% | Potency [3] > 20.6 µM

CCSc1nc2sc3c(c2c2nnc(SCC(=O)NCc4ccco4)n12)CCCC3
inactive: activity change, negative = inhibition [1] -11.8% | activity, negative = inhibition [2] -18.7% | Potency [3] > 20.6 µM

Cn1c(OCc2cccnc2)nc2c1c(=O)n(Cc1ccc(Br)cc1)c(=O)n2C
inactive: activity change, negative = inhibition [1] -26.8% | activity, negative = inhibition [2] -27.6% | Potency [3] > 20.6 µM

O=C1C=C(N2CCN(C3=CC(=O)CCC3)CC2)CCC1
inactive: activity change, negative = inhibition [1] 20.4% | activity, negative = inhibition [2] 13.1% | Potency [3] > 20.6 µM

COc1cc([C@@H]2[C@H]3CNCC=C3C(C#N)=C(N)C2(C#N)C#N)ccc1OC(C)C
inactive: activity change, negative = inhibition [1] 14% | activity, negative = inhibition [2] 10.8% | Potency [3] > 20.6 µM

CCCCNC(=O)c1c(N)n(/N=C/c2cccnc2)c2nc3ccccc3nc12
inactive: activity change, negative = inhibition [1] -12% | activity, negative = inhibition [2] 16.8% | Potency [3] > 20.6 µM
